In the library only some 9.2% were active in any assay of this set; here they are far more common.
FLuc counter = inhibits or activates purified firefly luciferase, miR-21 counter-screen; purified FLuc, Km substrates, luminescence inhibition; Potency, µM (titrated, usually from 57.5 µM), without a hit: at the highest dose activity change, negative = inhibition, actives largely listed as inhibitors; 360,000 compounds, 6.9% hits; AID 588342;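 also: plate controls were vehicle for no effect and reference inhibitor for full effect; nearly all actives have a fitted effect of over 55% in size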
Target sequence (P08659 whole entry, looked up): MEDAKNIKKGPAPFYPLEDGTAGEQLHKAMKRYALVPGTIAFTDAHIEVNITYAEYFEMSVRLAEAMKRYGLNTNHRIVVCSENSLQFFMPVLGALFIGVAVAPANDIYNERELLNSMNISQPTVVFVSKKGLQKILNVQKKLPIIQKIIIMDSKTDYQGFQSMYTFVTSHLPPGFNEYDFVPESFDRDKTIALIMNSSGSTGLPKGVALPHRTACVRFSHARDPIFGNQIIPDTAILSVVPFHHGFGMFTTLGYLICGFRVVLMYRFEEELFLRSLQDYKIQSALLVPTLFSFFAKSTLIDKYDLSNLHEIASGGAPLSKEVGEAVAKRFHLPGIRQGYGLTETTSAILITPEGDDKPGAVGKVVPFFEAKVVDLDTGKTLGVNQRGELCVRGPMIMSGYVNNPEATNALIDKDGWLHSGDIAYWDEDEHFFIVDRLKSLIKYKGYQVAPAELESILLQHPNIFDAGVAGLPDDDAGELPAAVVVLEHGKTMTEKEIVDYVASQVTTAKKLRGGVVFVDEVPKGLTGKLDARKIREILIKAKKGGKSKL
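Purified P. pyralis luciferase (10nM final) with 10uM D-luciferin and 10uM ATP (Km levels) in 50mM Tris acetate pH 7.5, 10mM Mg acetate, 0.01% Tween-20, 0.05% BSA; qHTS 6-point titration, ~60 µM downward; luminescence read.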
NPC1 promoter act = NPC1 promoter activation | Potency, µM (doses to about 9.22 µM), for inactives: top-dose activation, usual class: activators | AID 485313 | 320,000 compounds, 2.4% hits | Huh7 NPC1 promoter luciferase reporter, 24 h; also: % of control where 0% means no effect; nearly all actives have a fitted effect of over 60% in size
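Huh7 reporter cells (NPC1 promoter driving luciferase) are dosed with compound for 24 h at 37 °C, 5% CO2; luciferase detection reagent is then added and luminescence measured after 10 min at ambient temperature.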
SMN2 splice up = enhancers of SMN2 splice variant expression. HEK293 SMN2-luciferase splicing reporter, luminescence, 30-36 h. Potency, µM (titrated, usually from 46.1 µM), inactives show at the top dose activity change, positive = activation, hits mostly activators. 210,000 compounds, 2.8% hits; also: % of control where 0% means no effect; nearly all actives have a fitted effect of over 55% in size
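HEK293 cells carry an SMN2 minigene-luciferase reporter in which exon 7 inclusion puts luciferase in frame. Cells were seeded at 2000 cells/well, attached for 10-12 hours, then exposed to compounds for 30-36 hours at 37C before ONE-Glo luminescence.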
ELG1 DNA repair = inhibitors of ELG1-dependent DNA repair in HEK293T cells | HEK293T ELG1-luciferase reporter, luminescence, 16 h; DNA damage induced by 5-fluorouridine | Potency, µM (top dose mostly 46.1 µM), for the others: top-dose activity change, negative = inhibition, hits mostly inhibitors | 330,000 compounds, 2.3% hits | AID 504467; also: % is scaled to controls: 0 for no effect and ±100 for the full control effect; nearly all actives have a fitted effect of over 55% in size
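5-Fluorouridine DNA damage + compound/DMSO, 2,000 cells/well, 16 h, 37 °C/5% CO2. ONE-Glo, 30 min RT, luminescence. Readout = decrease in reporter signal.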
ELG1 genotoxic = genotoxicity induction in ELG1-luciferase HEK293T cells | 330,000 compounds, 1.3% hits | AID 504466 | HEK293T ELG1-luciferase reporter, luminescence, 16 h | Potency, µM (titrated, usually from 46 µM), inactives show at the top dose activity change, positive = activation, usual class: activators; also: % of control where 0% means no effect; nearly all actives have a fitted effect of over 60% in size
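Reporter readout depends on ELG1 protein level, which increases with genetic stress. After 16 hr compound exposure at 37 °C, luciferase activity was quantified using ONE-Glo.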
Rab9 promoter act = activates the Rab9 promoter; 320,000 compounds, 2.8% hits; Huh7 Rab9 promoter-luciferase reporter, luminescence, 24 h; Potency, µM (series often up to 9.22 µM), for the others: at the highest dose activation, negative = inhibition, actives largely listed as activators; AID 485297; also: % of control where 0% means no effect; nearly all actives have a fitted effect of over 60% in size
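Quantitative HTS format; Huh7 Rab9-luciferase reporter cells (1500/well) receive compound 2 h post-plating, incubate 24 h at 37 °C, then get luciferase reagent for 10 min before luminescence reading.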
* hit, by the source's call; ? = inconclusive; . = no result shown; [ ] = dose if it differs, or a comment. Calls follow the shape of the dose curve; as a rule, active = well fitted curve in the direction sought with a large enough effect; inconclusive = small, poorly fitted or top-dose-only effect, or another doubt; inactive = no such curve, though single readings can be large; an effect the other way counts as inactive or inconclusive. Potency is read from the fitted curve at half-maximal effect.

SMILES	FLuc counter	NPC1 promoter act	SMN2 splice up	ELG1 DNA repair	ELG1 genotoxic	Rab9 promoter act
CCNC(=O)c1ccc(C23CC4CC(CC(C4)C2)C3)o1	13µM*	-7%	-7%	-4%	-6%	-3%
Cc1nn(-c2ccccc2)c2c1N(CCCC(=O)NC(C)c1ccccc1)C(=O)CS2 (stereo not given)	-3%	.	.	.	.	.
Oc1oc(-c2ccco2)nc1C=Nc1ccccc1	-5%[2.3 µM]	-2%	.	0%	0%	11%
Cc1nc2ccc(NC(=O)c3sccc3C)cc2s1	7.6µM*	1.8µM*	11µM*	?	?	2.2µM*
CC(=O)c1sc(-c2ccccn2)nc1C	3%	-10%	.	?	8%	-5%
Cc1c(OCC(=O)N(C)c2ccccc2)ccc2c3c(c(=O)oc12)CCC3	-10%	20%	.	?	17%	6%
Cc1ccccc1OCC(=O)N/N=C/c1cn(C)c2ccccc12	15µM*	-1%	.	-12%	-2%	13%
Fc1ccc(-n2ncc3c(N4CCN(Cc5ccccc5)CC4)ncnc32)cc1	-14%	.	.	.	.	.
Cc1ccccc1N=Nc1ccc(O)c2ncccc12	-8%	-12%	-103%	?	12µM*	-28%
COc1cc(Nc2ncc3c(n2)CCN(Cc2cc(F)cc(F)c2)C3)cc(OC)c1	-4%	.	.	.	.	.
CCOC(=O)c1csc(NC(=O)COc2ccc(Cl)cc2Cl)n1	24µM*	-2%	-8%	-5%	0%	-8%
CCCN1CCN(C(=O)c2noc3c2COc2ccc(C)cc2-3)CC1	-14%	3%	.	?	3%	-1%
O=C(Nc1ccc(F)cc1)N(CCCN1CCOCC1)Cc1cc2cc3c(cc2[nH]c1=O)OCCO3	4%	-15%	-53%	?	-1%	1%
COc1cccc(NC(=O)c2oc3ccc(S(=O)(=O)N4CCOCC4)cc3c2C)c1	-1%	-4%	.	21µM*	-14%	-2%
Cc1c(NC(=O)c2ccccc2NC(=O)COc2ccccc2)cccc1C(=O)O	-15%	-1%	.	9%	-8%	2%
O=C1C(Cl)=C(N2CCCC2)C(=O)N1c1ccc(F)cc1	?	-4%	.	5%	0%	-1%
CCC(C)(C)c1ccc(OCC(=O)Nc2ccncc2)cc1	7.6µM*	0%	.	6%	-1%	-3%
Cc1cccc(C(=O)N2CCc3cc(-c4csc(NC(=O)CN5CCCC5)n4)ccc32)c1	?	-3%	.	?	-23%	-2%
COc1ccc2[nH]c3c(c2c1)CCN1C(=O)C(CC(=O)NCCc2ccccn2)C[C@H](C(=O)N2CCOCC2)[C@@]31CCC1CCCC1 (stereo not given in full)	.	.	.	-1%	6%	.
Cc1scc(C(=O)N/N=C/c2ccco2)c1C	11µM*	?	11µM*	?	?	2.8µM*
COc1ccc2oc(=O)c(C(=O)Nc3ccccc3O)cc2c1	0.6µM*	1µM*	.	?	0.65µM*	0.4µM*
CNC(=O)c1ccc(CSc2nc3ccncc3n2Cc2ccc(C)cc2)cc1	-19%	.	-8%	.	.	.
Cc1cccc2sc(NNC(=O)c3cc(=O)c4ccccc4o3)nc12	4.8µM*	?	.	?	?	?
CCN(CC(=O)Nc1c(F)cccc1F)C(=O)CCCc1cccs1	-1%	-2%	.	1%	1%	3%
Cc1ccc(-c2cn3cccnc3n2)cc1NC(=O)c1c(-c2ccccc2Cl)noc1C	?	-22%	11%	?	-2%	9%
SMILES	FLuc counter	NPC1 promoter act	SMN2 splice up	ELG1 DNA repair	ELG1 genotoxic	Rab9 promoter act
O=C(Nc1nnc(-c2ccc(F)cc2)o1)c1ccco1	17µM*	9%	.	16%	4%	0%
O=C(N/N=C/c1ccc2cccnc2c1)c1ccco1	6µM*	1.4µM*	.	?	2.1µM*	0.89µM*
Cc1ccc(-c2cc(C(=O)Nc3ccncc3)c3ccccc3n2)cc1	11µM*	-3%	.	?	0%	0%
COc1cc(NC(=O)c2ccnc(N)c2)cc(C(=O)Nc2cccc(C(F)(F)F)c2)c1	19µM*	-8%	.	13%	0%	-3%
CS(=O)(=O)N1CCN(C(=O)c2cc(-c3ccccc3)nc3ccccc23)CC1	?	1%	-1%	-4%	-1%	-1%
COc1cc(-c2noc(CCCC(=O)NCc3ccccc3)n2)cc(OC)c1OC	1%	-3%	-2%	18µM*	1%	-4%
COC(=O)c1sccc1NC(=O)Nc1ccccc1F	13µM*	1%	.	22%	4%	-1%
O=C(NNC(=O)c1cccs1)c1ccc(F)cc1	-8%	14%	.	?	-14%	5%
CSc1cccc(NC(=O)C2CCCN(C(=O)c3cnn(-c4ccc(F)cc4)c3-n3cccc3)C2)c1 (stereo not given)	-17%	.	.	.	.	.
CC(C)(C)c1ccc(C(=O)Nc2ccc(CC(=O)O)cc2)o1	4.3µM*	-15%	-28%	0%	-7%	-19%
COC(=O)Nc1nc2c(s1)CCCC2	-17%	16%	28%	?	?	15%
COc1ccc(/C=C(\C#N)c2cc(OC)c(OC)cc2[N+](=O)[O-])cc1	9.5µM*	2%	.	-11%	3%	-5%
CCOC(=O)c1cc(-c2nnc(-c3ccc(Cl)cc3)o2)c(C)nc1C	1%	0%	-18%	0%	2%	-3%
Cc1ccc(/C=C2/NC(=O)N(c3ccccc3)C2=O)o1	?	26%	-4%	?	?	?
COCC(=O)N(C)c1nnc(-c2ccccn2)s1	?	10%	20µM*	?	21µM*	9%
CCCc1nc2sc3c(c2c(=O)n1NC(=O)CCC(=O)O)CCCC3	?	-1%	10%	12%	-10%	-2%
CCOC(=O)C1CCN(C(=O)C(C)N(c2ccc(Oc3ccccc3)cc2)S(C)(=O)=O)CC1 (stereo not given)	5%	-22%	.	-7%	-10%	-44%
CCn1nc(C(=O)Nc2ccc3nc(C)sc3c2)c2ccccc2c1=O	?	5%	4µM*	?	2%	1%
c1ccc(-c2nnc(-c3ccco3)o2)cc1	21µM*	3.2µM*	.	?	2.1µM*	3.2µM*
O=C(c1ccc(F)cc1)N1CCC(c2ccccc2)C1 (stereo not given)	?	4.5µM*	.	?	?	?
Cc1cc(F)ccc1NC(=O)c1sc2nc(-c3cccs3)ccc2c1N	3%	.	10µM*	.	.	.
O=C(Nc1nc2ccccc2s1)c1ccc(F)cc1	1.1µM*	0.71µM*	.	?	2.6µM*	0.32µM*
CC1CCN(c2ccc3c(c2)S(=O)(=O)c2cccc(C(=O)NC[C@@H]4CCCO4)c2C3=O)CC1	.	.	.	-22%	-2%	.
